Source: PubChem BioAssay
DAX1 inh-1: inhibits human nuclear receptor DAX1. HEK293 Gal4-DAX1 luciferase reporter, luminescence. inhibition, % at 6.75 µM. 340,000 tested, 0.99% active. AID 504766;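 active means inhibition above the mean over all tested compounds plus 3 SD, cut at about 4.2% in these data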;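 further: 0% = DAX1-transfected cells with DMSO and 100% = empty-vector control cells with DMSO; inhibition shows as a rise in luminescence from relieved DAX1 repression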
Target sequence (P51843 207-470 limits assumed): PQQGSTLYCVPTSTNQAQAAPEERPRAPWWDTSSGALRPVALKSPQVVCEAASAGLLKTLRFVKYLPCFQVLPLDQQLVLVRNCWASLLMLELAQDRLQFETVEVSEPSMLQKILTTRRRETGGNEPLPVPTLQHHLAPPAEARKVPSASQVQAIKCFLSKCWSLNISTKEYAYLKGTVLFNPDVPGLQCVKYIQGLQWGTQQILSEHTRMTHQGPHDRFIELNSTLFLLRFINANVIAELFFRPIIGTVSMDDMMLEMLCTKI
hcDAF12 agonist: H. contortus DAF-12 activation, primary screen; AID 652067; 370,000 tested, 1.4% active; HEK293 hcDAF-12 lit1-tk-luc reporter, luminescence; 0% DMSO, 100% Δ7-dafachronic acid; activation, % at 6.8 µM;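 active means activation above the mean of all tested compounds plus 3 SD, cut at about 5.5% in these data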;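 further: 100% = response to 3 µM Δ7-dafachronic acid high control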
DAX1 inh-2: DAX1 (NR0B1) inhibition, primary screen; inhibition, % at 6.8 µM; HEK293T StAR-luciferase reporter, SF-1/DAX-1 repression relief; 370,000 tested, 1.1% active;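 active means inhibition above the mean over all tested compounds plus 3 SD, cut at about 3.6% in these data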;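 further: 0% = DAX-1 cells with DMSO and 100% = cells lacking DAX-1 with DMSO; higher inhibition means more luminescence from relief of DAX-1 repression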
hgDAF12 agonist: hgDAF-12 agonism, primary luciferase screen | HEK293 GAL4-hgDAF12 UAS-luciferase reporter, agonist luminescence; normalized to butyrate control | activation, % at 6.8 µM | 370,000 tested, 1.8% active | AID 687014;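 active means activation above a cutoff set at the mean of all screened compounds plus 3 SD, cut at about 10% in these data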;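 further: 0% = DMSO wells and 100% = sodium butyrate wells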
ssDAF12 agonist: S. stercoralis DAF-12 activation, primary screen. activation, % at 6.8 µM. HEK293 ssDAF-12/GRIP1 lit1-tk-luc reporter, luminescence; % of 3 µM dafachronic acid response. 370,000 tested, 1% active;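 active means activation above the mean over all tested compounds plus 3 SD, cut at about 0.9% in these data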;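 further: 0% = DMSO-only wells and 100% = 3 µM delta7-dafachronic acid wells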
LXRb hcDAF ctr: activates human LXR-beta, counter-screen for hcDAF-12 agonists. activation, % at 6.8 µM. 3,400 tested, under 10 active. shares compounds with hcDAF12 agonist. HEK293 Gal4-LXR tk-luc reporter, luminescence, 24 h; normalized: DMSO 0%, positive control 100%. AID 743027;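 active means mean percent activation of the reporter above a cutoff set as the average over tested compounds plus their standard deviation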
hcDAF12 ag: hcDAF-12 agonism, confirmation assay; shares compounds with hcDAF12 agonist; HEK293 hcDAF-12 lit1-tk-luc reporter, luminescence; % of Δ7-dafachronic acid response; activation, % at 6.8 µM; 3,400 tested, 61% active; AID 743032;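 active means mean activation across triplicate tests above the threshold derived from the earlier primary screen, cut at about 5.5% in these data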;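 further: 0% = DMSO only wells and 100% = 3 µM Δ7-dafachronic acid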
hgDAF12 conf: confirmation of H. glycines DAF-12 agonists; shares compounds with hgDAF12 agonist; HEK293 GAL4-hgDAF12 luciferase reporter, agonist mode; percent of butyrate response; activation, % at 6.8 µM; 3,300 tested, 80% active;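 active means mean activation over triplicate wells above the hit cutoff derived from the earlier primary screen, cut at about 11% in these data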;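 further: 0% = DMSO low control and 100% = 2 mM sodium butyrate high control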
LXRb DAF12 ctr: activates human LXR-beta, counter-screen for DAF-12 agonists | shares compounds with hgDAF12 agonist | HEK293 Gal4-LXR luciferase reporter, 24 h | activation, % at 6.8 µM | 3,300 tested, under 10 active;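 active means mean activation of the triplicate above a set limit carried over from the primary screen, none filed active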
The depositor's hits bear a star; . = no result given. A selection: hits, their analogues and other compounds. The true share with any hit is near 4.1%.

SMILES	DAX1 inh-1	hcDAF12 agonist	DAX1 inh-2	hgDAF12 agonist	ssDAF12 agonist	LXRb hcDAF ctr	hcDAF12 ag	hgDAF12 conf	LXRb DAF12 ctr
CCC(C(=O)O)n1c(C(F)(F)F)nc2ccccc21 (stereo not given)	2	-1	0	1	-1	.	.	.	.
OC(c1ccccc1)(c1ccccc1)C1CCN(CCCOc2ccc(Br)cc2)CC1	.	-1	0	1	-1	.	.	.	.
Cc1ccc(C(=O)NCC(=O)NCCCc2ccccc2)s1	-1	0	0	-1	-1	.	.	.	.
O=C(Nc1ccccc1)Nc1cccc2cccnc12	3	9.0*	1	15*	1.8*	1	8.6*	17*	1
Cn1c(SCc2ccccc2F)nc2cccnc21	3	8.0*	2	14*	0	1	5.7*	18*	1
Cc1cccc(Nc2nc(-c3ccc(F)cc3)cs2)n1	9.3*	13*	3	16*	2.8*	2	9.6*	18*	1
Cc1[nH]n(-c2ccccc2)c(=O)c1N=Nc1cccc(C(=O)O)c1	-3	8.9*	3	14*	2.2*	1	12*	15*	1
CC(=O)c1sc(-c2ccc(Cl)cc2)nc1C	2	1	1	4	-1	.	.	.	.
Cc1ccnc(Nc2nc3ccccc3o2)n1	0	10*	6.5*	21*	0	1	6.6*	10	1
O=C(Nc1ccccc1O)c1c(O)c2c([nH]c1=O)CCCC2	5.0*	8.0*	3	19*	1.5*	1	6.9*	16*	1
CC(=NC1CCCCC1)C1=C(O)c2ccccc2C1=O	1	8.1*	4.2*	16*	1	1	5.8*	15*	1
CC1C(=O)Nc2ccccc2N1C(=O)c1ccc(O)cc1 (stereo not given)	1	-3	0	1	-1	.	.	.	.
Cc1cccc2c1NC(=O)C2=O	0	1	1	-1	-1	.	.	.	.
O=C(/C=C/c1ccco1)Nc1ccc2c(c1)OCCO2	0	7.5*	4.4*	16*	0	1	8.9*	18*	1
C/C(=N/NC(=O)c1cnccn1)c1ccncc1	0	0	1	6	0	.	.	.	.
COc1ccc2cc(-c3nc4ccccc4n3C)c(=O)oc2c1	3	6.8*	4.1*	16*	0	1	6	11*	0
C#CCCN([C@H](C(=O)OC)C(C)C)S(=O)(=O)c1ccccc1Br	.	-3	-1	1	-1	.	.	.	.
Cc1ccc(NC(=O)/C=C/c2cccs2)c([N+](=O)[O-])c1	2	6.8*	1	14*	-1	1	6.5*	19*	1
O=C(CN1C(=O)CCSc2ccccc21)Nc1ccc(Cl)cc1	.	1	-1	-3	-1	.	.	.	.
Cc1ccc2nc3sc(C(=O)NCc4ccco4)c(N)c3cc2c1	-1	8.1*	4.3*	13*	1	1	3	20*	1
Cc1ccc2c(CN3CC(C)CC(C)C3)cc(=O)oc2c1 (stereo not given)	0	0	0	-2	-1	.	.	.	.
c1ccc2c(c1)CCN(c1nc3cc4c(cc3s1)OCO4)C2	3	8.8*	4.2*	14*	2.2*	2	8.1*	19*	1
Brc1ccc(Nc2nc(-c3cccnc3)cs2)cc1	3	8.0*	2	23*	1	1	11*	13*	0
CCOC(=O)[C@@]12CCCC3=C1N(CCC3)C(=O)[C@H]2CC(=O)NCc1cccc(C(F)(F)F)c1	.	0	0	0	-2	.	.	.	.
